The record followed here is PubChem BioAssay (NCATS).

Results filed as inconclusive are left out. Values without a mark were called inactive. The source made the active and inactive calls. Calls come from the whole dose curve; as a rule, active = well fitted inhibition curve with a large enough effect; inconclusive = small, poorly fitted or top-dose-only effect; inactive = no such curve, though single readings can be large or run the other way.

In experiment [1] the test system is Zika virus NS2B-NS3 protease (unlinked complex). In words: Primary screen GU Rhodamine qHTS for Zika virus inhibitors: Unlinked NS2B-NS3 protease assay (AID 1347159). Note: nearly all actives have a fitted effect of over 60% in size. Note: potency is the fitted concentration of half-maximal effect. The gist of the method: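 Percent inhibition came from the 15-min rise in Rhodamine110 fluorescence (1.5 microM substrate, ~15% conversion), normalized to no-inhibitor and no-enzyme wells and Hill-fitted. Unlinked protease, 25 nM, pH 8.0 Tris buffer; compounds up to 114 microM, 15-min preincubation.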

Experiment [2] concerns Zika virus NS2B-NS3 protease (linked construct). As to the kind of experiment: Primary screen NINDS Rhodamine qHTS for Zika virus inhibitors (AID 1347160). Note: nearly all actives have a fitted effect of over 55% in size. Summed up: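 Rhodamine110-peptide cleavage (1.5 µM substrate) by 25 nM linked NS2B-NS3 enzyme at pH 8.0 (Tris, Tween 20), after 15 min RT preincubation with compounds; 15-min fluorescence change normalized to controls and Hill-fitted.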
Background: Quantitative high-throughput screening tests each substance at several concentrations.
% is set by controls: 0 for no effect and ±100 for the full control effect.

Take `CN(CC1COCCO1)S(=O)(=O)Nc1ccc2ccc3ncc(-c4cnn(C)c4)cc3c(=O)c2c1` (centres undefined): the Potency entry in experiment [1] and in experiment [2] was “inactive” each time.

As to `CC(C)(CO)c1cc2cc(NC(=O)C3(c4ccc5c(c4)OC(F)(F)O5)CC3)c(F)cc2n1CC(O)CO` (centres undefined), the Potency result in experiment [1] and in experiment [2] was “inactive” in each case.

In the case of `COc1cc(NC(=O)c2cc(C3CC3)on2)c(OC)cc1Cl`, the Potency entry in experiment [1] and in experiment [2] was “inactive” throughout.

In the case of `Clc1ccc(Cn2c(Cc3ccccc3)nc3ccccc32)cc1`, the Potency entry in experiment [1] and in experiment [2] was “inactive” throughout.

For `CC(C)Oc1ccc(-c2cnc3c(-c4ccnc5ccccc45)cnn3c2)cc1`, the Potency entry in experiment [1] and in experiment [2] was “inactive” in each case.

Take `CCN(Cc1cc(Nc2nc(C)cn3c(-c4cn[nH]c4)cnc23)sn1)C(C)(C)CO`: the Potency result in experiment [1] and in experiment [2] was “inactive” in each case.

Turning to `C=CC(=O)Nc1ccc(CN2C(=O)N(c3cc(OC)cc(OC)c3)Cc3cnc(Nc4ccc(N5CCN(C)CC5)cc4)nc32)cc1`, the Potency entry in experiment [1] and in experiment [2] was “inactive” each time.

Regarding `C=C1C(=O)O[C@@H]2C[C@]3(C)[C@@H](CCC(C)O)[C@@H]3C[C@H]12` (some centres undefined), the Potency entry in experiment [1] and in experiment [2] was “inactive” in each case.

As for `Cc1cc(C(C)Nc2ccccc2C(=O)O)c2nc(N3CCOCC3)cc(=O)n2c1` (centres undefined), the Potency result in experiment [1] and in experiment [2] was “inactive” each time.

As to `CCCc1cc(C)[nH]c(=O)c1CNC(=O)c1cc(-c2ccnc(N3CCN(C)CC3)c2)cc2c1cnn2C(C)C`, the Potency result in experiment [1] and in experiment [2] was “inactive” in each case.

For `C=C[C@]1(C)C[C@H](O)[C@H]2C(=C)C(=O)O[C@@H]2[C@H]1C(=C)CO`, the Potency result in experiment [1] and in experiment [2] was “inactive” in each case.

As to `CC(=O)Nc1cccc(Nc2ncnc(N3CCC(OCc4ccc(OC(F)(F)F)cc4)CC3)n2)c1C`, the Potency result in experiment [1] and in experiment [2] was “inactive” throughout.

Turning to `COC1CCN(C(=O)c2cc(Cc3n[nH]c(=O)c4ccccc34)ccc2F)CC1`, the Potency result in experiment [1] and in experiment [2] was “inactive” each time.

Regarding `O=C(Nc1ccccc1C(=O)NC1CCCCNC1=O)c1cc2ccccc2s1` (centres undefined), the Potency in experiment [1] is 31.6 µM (active). In addition, the Potency entry in experiment [2] is “inactive”.

Regarding `C=C1C(=O)O[C@@H]2C3=C(C)CCC[C@]3(C)CC[C@@]12O`, the Potency result in experiment [1] and in experiment [2] was “inactive” each time.

Take `CC1(NC(=O)c2ccc(C#Cc3cccc(F)c3)cn2)COC1`: the Potency result in experiment [1] and in experiment [2] was “inactive” throughout.

Consider `Cc1cc(Nc2nc(-c3ccccc3)nc3ccccc23)n[nH]1`, for which the Potency result in experiment [1] and in experiment [2] was “inactive” throughout.

For `COc1cccc(OCCCN)c1-c1cc(Nc2cnc(C#N)cn2)n[nH]1`, the Potency result in experiment [1] and in experiment [2] was “inactive” throughout.

As to `C=C1CO[C@@]2(O[C@H]3CC4C5CC=C6C[C@@H](O)C[C@@H](O[C@@H]7OC[C@H](O)[C@H](O[C@@H]8OC[C@@H](O)[C@H](O)[C@H]8O)[C@H]7O[C@@H]7O[C@@H](C)[C@H](OC(C)=O)[C@@H](OC(C)=O)[C@H]7OC(C)=O)[C@]6(C)C5CC[C@]4(C)[C@@H]3[C@@H]2C)[C@@H](O)[C@H]1OC1OC(C)C(O)C(O)C1O` (some centres undefined), the activity change, negative = inhibition in experiment [1] was -10.8% [at 19.1 µM]; in experiment [2], 5.43% [at 10.7 µM].

Consider `O=C(NCCN1CCC(n2c(=O)[nH]c3ccccc32)CC1)c1cc2cc(F)ccc2[nH]1`, for which the Potency entry in experiment [1] and in experiment [2] was “inactive” in each case.

With `O=C(Nc1ccc(CN2CCOCC2)cc1)c1ccc(-c2cccc(Cl)c2)o1`, the Potency entry in experiment [1] and in experiment [2] was “inactive” throughout.

On to `C1=C/COCc2cc(ccc2OCCN2CCCC2)Nc2nccc(n2)-c2cccc(c2)COC/1`, for which the Potency entry in experiment [1] and in experiment [2] was “inactive” each time.

`O=C(NCCCCCCCCNC(=O)C(Cl)Cl)C(Cl)Cl`: the Potency entry in experiment [1] and in experiment [2] was “inactive” each time.

Take `C/C1=C\CCC2=CC(OC2=O)C(C)(C)/C=C/C1=O` (centres undefined): the Potency entry in experiment [1] and in experiment [2] was “inactive” throughout.

In the case of `CCOc1ccc(CCNC(=O)c2cc3sc(Cl)cc3n2C)cc1OCC`, the Potency entry in experiment [1] and in experiment [2] was “inactive” in each case.

For the compound `COC1C(O)C(OC2CCC3(C)C(CCC45CCC6C7(COC(=O)C7)OC4(O)C6(C)CCC35)C2)OC(C)C1OC1OC(CO)C(OC2OC(CO)C(O)C(O)C2O)C(O)C1O` (centres undefined), the Potency entry in experiment [1] and in experiment [2] was “inactive” each time.

With `Cc1ccc(C)c(NS(=O)(=O)c2cc(C(=O)Nc3ccccc3-c3ccccc3)ccc2C)c1`, the Potency entry in experiment [1] and in experiment [2] was “inactive” in each case.

Turning to `Cc1ccc(-c2ncccn2)c(C(=O)N2C[C@H](COc3ccc(F)cn3)CC[C@H]2C)c1`, the Potency entry in experiment [1] and in experiment [2] was “inactive” in each case.

Consider `Cc1cc(-c2nc(-c3ccc(OC(F)(F)F)cc3)no2)nn1Cc1ccnc(N2CCN(C3CC3)CC2)c1`, for which the Potency result in experiment [1] and in experiment [2] was “inactive” each time.

On to `C=C1C(=O)OC2CC(C)C(CCC(C)=O)=CCC12` (centres undefined), for which the Potency entry in experiment [1] and in experiment [2] was “inactive” each time.

Consider `CC1OC(=O)C[C@@H]2C(C(=O)O)=CO[C@@H](O[C@H]3O[C@H](CO)[C@@H](O)[C@H](O)[C@H]3O)[C@H]12` (some centres undefined), for which the Potency entry in experiment [1] and in experiment [2] was “inactive” throughout.

As for `N#CC(CCCN1CCN(/N=C/c2cccnc2)CC1)(c1ccccc1)c1ccccc1`, the Potency result in experiment [1] and in experiment [2] was “inactive” each time.

With `C=C1CC[C@@H]2[C@](C)(CO)[C@H](O)CC[C@@]2(C)[C@@H]1C/C=C1/C(=O)OCC1O` (some centres undefined), the Potency result in experiment [1] and in experiment [2] was “inactive” in each case.

Regarding `Cc1nnc(-c2ccc(-c3ccc(C(=O)Nc4ccc(O)c(N5CCN(C)CC5)c4)cc3)c(C)c2)o1`, the Potency result in experiment [1] and in experiment [2] was “inactive” each time.

For the compound `NC(=O)c1ccccc1Nc1ccnc(Nc2cccc(O)c2)n1`, the Potency entry in experiment [1] and in experiment [2] was “inactive” throughout.

In the case of `CC1CCCC[C@H]2C(=O)C=C[C@H](O)[C@@H]2CC(=O)O1` (some centres undefined), the Potency result in experiment [1] and in experiment [2] was “inactive” each time.

For the compound `COc1ccc2cc3c(NC(=O)c4ccco4)nn(C)c3nc2c1`, the Potency entry in experiment [1] and in experiment [2] was “inactive” each time.
